FLuc counter: counter-screen for miR-21 project: firefly luciferase inhibitors or activators | purified FLuc, Km substrates, luminescence inhibition | Potency, µM (series often up to 57.5 µM), inactives show at the top dose activity change, negative = inhibition, usual class: inhibitors | hit rate 6.9% among 360,000;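 also: plate controls were vehicle for no effect and reference inhibitor for full effect; nearly all actives have a fitted effect of over 55% in size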
Target sequence (P08659 whole entry, looked up): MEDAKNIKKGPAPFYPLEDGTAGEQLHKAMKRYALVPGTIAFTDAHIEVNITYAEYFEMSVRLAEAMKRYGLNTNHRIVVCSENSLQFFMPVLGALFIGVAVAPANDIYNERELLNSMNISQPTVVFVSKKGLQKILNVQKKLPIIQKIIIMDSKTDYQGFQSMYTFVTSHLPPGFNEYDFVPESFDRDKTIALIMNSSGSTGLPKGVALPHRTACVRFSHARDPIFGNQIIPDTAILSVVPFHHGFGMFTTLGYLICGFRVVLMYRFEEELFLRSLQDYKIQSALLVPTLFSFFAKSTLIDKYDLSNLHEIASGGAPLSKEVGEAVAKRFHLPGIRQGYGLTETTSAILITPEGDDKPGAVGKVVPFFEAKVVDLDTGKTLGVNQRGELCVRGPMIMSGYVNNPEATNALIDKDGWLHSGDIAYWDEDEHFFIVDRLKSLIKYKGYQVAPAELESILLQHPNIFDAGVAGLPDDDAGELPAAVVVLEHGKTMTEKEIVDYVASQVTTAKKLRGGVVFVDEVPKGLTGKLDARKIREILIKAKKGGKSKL
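Purified P. pyralis luciferase (10nM final) with 10uM D-luciferin and 10uM ATP (Km levels) in 50mM Tris acetate pH 7.5, 10mM Mg acetate, 0.01% Tween-20, 0.05% BSA; qHTS 6-point titration, ~60 µM downward; luminescence read.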
SMN2 splice up: increases expression of the SMN2 splice variant; Potency, µM (top dose mostly 46.1 µM), without a hit: at the top dose activity change, positive = activation, usual class: activators; hit rate 2.8% among 210,000; HEK293 SMN2-luciferase splicing reporter, luminescence, 30-36 h; also: % of control where 0% means no effect; nearly all actives have a fitted effect of over 55% in size
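qHTS luciferase splicing reporter: luminescence rises when SMN2 exon 7 is included in transfected HEK293 cells. Compound exposure lasted 30-36 h at 37C, with 4.5 mM final sodium butyrate as control, followed by a ONE-Glo read.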
ELG1 DNA repair: blocks ELG1-dependent DNA repair in HEK293T cells; HEK293T ELG1-luciferase reporter, luminescence, 16 h; DNA damage induced by 5-fluorouridine; Potency, µM (doses to about 46.1 µM), without a hit: at the highest dose activity change, negative = inhibition, hits mostly inhibitors; hit rate 2.3% among 330,000; AID 504467; also: % is scaled to controls: 0 for no effect and ±100 for the full control effect; nearly all actives have a fitted effect of over 55% in size
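Step one: seed 2,000 cells per well. Step two: pin-transfer compound or DMSO alongside 5-fluorouridine. Step three: incubate 16 hr, 37 °C, 5% CO2. Step four: add ONE-Glo, wait 30 min, read luminescence.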
NPC1 promoter act: activators of NPC1 promoter; Huh7 NPC1 promoter luciferase reporter, 24 h; Potency, µM (series often up to 9.22 µM), inactives show top-dose activation, hits mostly activators; hit rate 2.4% among 320,000; AID 485313; also: % of control where 0% means no effect; nearly all actives have a fitted effect of over 60% in size
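Stable NPC1-promoter luciferase Huh7 line; cpd (DMSO) 24 h, 37 °C, 5% CO2; Amplite luciferase reagent 10 min RT; luminescence readout. qHTS format.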
Rab9 promoter act: Rab9 promoter activation; Huh7 Rab9 promoter-luciferase reporter, luminescence, 24 h; Potency, µM (doses to about 9.22 µM), for inactives: top-dose activation, negative = inhibition, hits mostly activators; hit rate 2.8% among 320,000; also: % of control where 0% means no effect; nearly all actives have a fitted effect of over 60% in size
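Steps: seed 1500 Huh7 Rab9-luc cells per well, rest 2 h at 37 °C; add compound in DMSO; incubate 24 h; add luciferase reagent, 10 min ambient; read luminescence.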
ELG1 genotoxic: genotoxicity induction in ELG1-luciferase HEK293T cells; hit rate 1.3% among 330,000; Potency, µM (series often up to 46 µM), without a hit: top-dose activity change, positive = activation, hits mostly activators; HEK293T ELG1-luciferase reporter, luminescence, 16 h; also: % of control where 0% means no effect; nearly all actives have a fitted effect of over 60% in size
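Quantitative HTS format in 1536-well plates. HEK293T ELG1-luciferase reporter cells receive test compound and are incubated 16 hr at 37 °C, 5% CO2; ONE-Glo added, 30 min room temperature, then luminescence read.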
* = called active by the depositor; ? = inconclusive; . = no result given; [ ] = remark or other dose. Sampled rows, rich in hits. Any-hit rate of the full collection: about 9.2%. Calls follow the shape of the dose curve; as a rule, active = well fitted curve in the direction sought with a large enough effect; inconclusive = small, poorly fitted or top-dose-only effect, or another doubt; inactive = no such curve, though single readings can be large; an effect the other way counts as inactive or inconclusive. Potency is read from the fitted curve at half-maximal effect.

SMILES	FLuc counter	SMN2 splice up	ELG1 DNA repair	NPC1 promoter act	Rab9 promoter act	ELG1 genotoxic
CCN(CC)c1ccc2cc(NC(=O)CCC(=O)O)c(=O)oc2c1	6.75µM*	-54.8%	-0.3%	-22.8%	-28.1%	-11.6%
O=C(Nc1cccc(-c2ccc3nncn3n2)c1)C(F)(F)F	2.5%	.	9.9%	1.4%	-1.5%	1.2%
O=C(N/C(=C/c1cccc(Br)c1)c1nc(=S)[nH][nH]1)c1ccccc1	6.75µM*	3.1%	?	-1.3%	6.5%	12.1%
FCCCOc1ccc(-c2nccc(-c3ccc(F)cc3)n2)cc1	23.9µM*	4.8%	16.1%	-1.3%	1.2%	1.4%
O=C(c1ccco1)N1CCN(S(=O)(=O)c2cccc(C(F)(F)F)c2)CC1	2.0%	-1.2%	3.7%	-0.2%	3.5%	3.4%
Cc1ccnc(NC(=O)C2(c3cccs3)CCOCC2)c1	2.7%	-11.7%	-3.5%	-1.4%	-3.3%	1.7%
Cc1ccc2cccc(N=Cc3c(C)[nH]n(-c4ccccc4)c3=O)c2n1	16.9µM*	.	-0.9%	0.6%	-4.4%	?
Cc1ccc(C2=NN(C(=O)CN3C(=O)c4ccccc4S3(=O)=O)C(c3ccco3)C2)cc1 (stereo unspecified)	-0.2%	17.9%	-5.1%	-7.4%	-5.5%	-2.7%
COc1ccc(-n2cnc3cc(NS(=O)(=O)c4ccc(C)cc4)ccc32)cc1	-0.1%	-20.3%	?	-4.3%	-5.7%	2.5%
O=C(CCC1CCN(C(=O)c2cncs2)CC1)Nc1ccccc1	-1.0%	.	19.5%	-2.9%	-1.5%	-5.3%
O=C(OCC(=O)N1CCc2ccccc21)c1ccccc1F	4.78µM*	.	17.3%	2.5%	3.9%	11.9%
Cc1ccccc1-c1noc(-c2ccccc2F)n1	1.9µM*	?	?	2.51µM*	2.24µM*	6.51µM*
CCc1ccc(-c2nc3ccc(Br)cc3c(C(=O)O)c2C)s1	21.3µM*	?	26.7%	-2.4%	1.1%	-4.3%
Cc1cc(C)c(S(=O)(=O)Nc2ccc(-c3ccc(N4CCCCC4)nn3)cc2)c(C)c1	13.5µM*	.	.	.	.	.
CCOc1ccc(Oc2ccc(C(F)(F)F)cc2NC(=O)C2=COCCO2)cc1	0.1%	.	-8.7%	-4.8%	-0.1%	-6.2%
CCCCc1nc2c(c3c1C[C@H](C)OC3)CN(C(=O)N[C@@H](C)c1ccccc1)CC2	.	8.0%[9.22 µM]	.	.	.	.
Cc1ccccc1OCC(=O)Nc1ccccc1N1CCC(C)CC1	-7.6%	-9.1%	?	-0.8%	-3.5%	-4.8%
COc1ccc(Cl)cc1N=Nc1ncc[nH]1	.	-1.5%	.	.	.	.
CN(C)C(=O)CCCc1nc(-c2ccc(Cl)cc2)no1	?	13.8%	?	?	3.16µM*	14.6µM*
COc1cc(NC(=O)CC(c2cccs2)N2Cc3ccccc3C2=O)cc(OC)c1OC (stereo unspecified)	-10.2%	.	.	.	.	.
CC(C)(Oc1ccc(Cl)cc1)C(=O)O/N=C(\N)c1ccncc1	-0.8%	.	14.2%	1.2%	-0.4%	0.1%
O=C(Nc1ccncc1)C1COc2ccccc2O1 (stereo unspecified)	-3.1%	.	-2.9%	0.9%	-5.1%	-4.1%
CN(Cc1ccc(C(C)(C)C)cc1)C(=O)C1CSC2(C)CCC(=O)N12 (stereo unspecified)	0.7%	.	?	-1.7%	-14.7%	-2.2%
O=C(NCCc1ccccc1)C(=O)Nc1ccc2c(c1)OCCO2	-6.5%	20.5%	?	29.5%	25.8%	?
COc1ccc(-c2nc3sc(CCNC(=O)c4cccc(C(F)(F)F)c4)c(C)n3n2)cc1	6.75µM*	.	.	.	.	.
SMILES	FLuc counter	SMN2 splice up	ELG1 DNA repair	NPC1 promoter act	Rab9 promoter act	ELG1 genotoxic
COc1cc(N=c2c([N+](=O)[O-])nn(-c3ccc4c(c3)OCCO4)n2O)cc(OC)c1	?	12.6µM*	?	28.6%	?	14.9%
COc1ccc(N(CC(=O)Nc2cc(Cl)ccc2C)S(=O)(=O)c2c(C)n[nH]c2C)cc1	2.7%	.	-16.8%	-28.8%	-0.4%	-5.6%
O=C(c1ccccc1)c1ccc(NCCCn2ccnc2)c([N+](=O)[O-])c1	-0.7%	.	-11.6%	-4.9%	0.3%[1.84 µM]	-3.1%
O=C(Nc1nnc(Cc2ccc(Cl)cc2)s1)c1cccs1	-0.9%	15.3%	?	17.1%	20.4%	21.3%
Cc1cc(OCC(=O)Nc2ccc(S(=O)(=O)N3CCN(C)CC3)cc2)ccc1Br	1.6%	.	0.8%	-1.1%	8.9%	0.2%
O=C(Cn1nc(C(=O)O)c2ccccc2c1=O)Nc1cc(Cl)cc(Cl)c1	-1.4%	.	14.2%	1.3%	-3.5%	0.5%
O=c1[nH]c(CCl)nc2cc(-c3ccc(F)cc3)sc12	0.301µM*	.	?	-0.3%	-43.3%	?
Cc1ccc(Nc2nnc(SCC(=O)c3c(N)n(C4CC4)c(=O)[nH]c3=O)s2)cc1C	0.757µM*	.	-22.4%	12.3%	2.4%	-1.3%
Cc1cc(C)c(-c2csc(NC(=O)C3=COCCO3)n2)c(C)c1	-0.8%	.	13.0%	-2.0%	-5.4%	?
CCOc1cc(/C=C/c2cc(C(=O)O)c3ccccc3n2)ccc1OC	1.35µM*	22.4µM*	?	?	?	?
Cc1ccc(C(=O)Nc2ccc(N3CCN(C)CC3)cc2)cc1	19µM*	.	?	2.24µM*	2.51µM*	?
Cc1ccc(NC(=O)CN2C(=O)CCc3cc(S(=O)(=O)N4CCCCC4)ccc32)cc1N(C)C	3.3%	.	.	.	.	.
Fc1ccc(-c2nnn(Cc3ccccc3Cl)n2)cc1	?	.	?	13.9%	1.5%	8.2%
CN(C(=O)COC(=O)c1c2c(nc3ccccc13)/C(=C/c1cccc([N+](=O)[O-])c1)CCC2)C1CCS(=O)(=O)C1 (stereo unspecified)	0.4%	-8.2%	5.8µM*	-6.0%	-4.1%	1.3%
CC(C)OCCCN1C=C2C(=O)C(C)(OC(=O)CCc3ccccc3)C(=O)C=C2C=C1c1ccc(C#N)cc1 (stereo unspecified)	3.1%	1.1%[9.22 µM]	-3.3%	-4.9%	-7.5%	-0.3%
Nc1nn(-c2ccccc2)c(N)c1N=Nc1ccccc1	3.01µM*	8.91µM*	?	?	?	14.6µM*
Cc1cc(Nc2ccccc2)nc(N2CCOCC2)n1	-15.2%	3.2%	21.9%	9.7%	15.9%	15.1%
O=C(Nc1nnc(C2CCCCC2)s1)c1ccco1	?	?	?	3.98µM*	2µM*	?
Cc1ccc(Nc2nc(C)cs2)cc1	13.5µM*	8.91µM*	?	?	?	20.6µM*
Cc1ccc(CNC(=O)c2cc3c(C)nc4ccccc4c3o2)cc1	3.2%	-94.4%	14.6µM*	-8.1%	-17.4%	?
CCN(CC(=O)Nc1ccc2c(c1)OCCO2)C(=O)COc1cc(C)ccc1Cl	-16.8%	.	-15.3%	0.5%	-3.9%	0.0%
Cc1cc(C(=O)OCc2nc3ccccc3s2)c(C)o1	19µM*	-2.0%	.	.	.	.
CSc1ccc(CCNC(=O)c2cnc3c(C)cccn3c2=O)cc1	-4.6%	.	.	.	.	.
COc1ccc(C(CNC(=O)COc2cc(C)c(Cl)c(C)c2)N2CCCCC2)cc1 (stereo unspecified)	2.6%	4.9%	-1.8%	-1.4%	-14.5%	-5.0%
